Source: PubChem BioAssay AID602350 (Broad Institute, 2012)
Results with a measured potency or affinity are listed apart. Calls of active or inactive are those of the source.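 How the source made its calls: active means absorbance falls by 30% or more versus neutral controls, with a potency fitted within twice the top valid dose; inconclusive means no clear call, values can overlap the other calls; inactive means change opposite to expected direction, plus the rest.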

Each molecule was assayed against Protein disulfide-isomerase (Homo sapiens) (UniProt P07237) (assay: PDI inhibitors, insulin aggregation turbidity, dose response, biochemical, absorbance, cherry-picked samples (AID 602350;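 further: 0% = neutral controls and -100% = rutin hydrate positive control wells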)). Details: recombinant PDI insulin aggregation, absorbance 650 nm, 90 min; series mostly up to 19.5 µM; activity change, negative = inhibition: at the top concentration.
Sequence of Protein disulfide-isomerase (Homo sapiens) (P07237 whole entry, looked up): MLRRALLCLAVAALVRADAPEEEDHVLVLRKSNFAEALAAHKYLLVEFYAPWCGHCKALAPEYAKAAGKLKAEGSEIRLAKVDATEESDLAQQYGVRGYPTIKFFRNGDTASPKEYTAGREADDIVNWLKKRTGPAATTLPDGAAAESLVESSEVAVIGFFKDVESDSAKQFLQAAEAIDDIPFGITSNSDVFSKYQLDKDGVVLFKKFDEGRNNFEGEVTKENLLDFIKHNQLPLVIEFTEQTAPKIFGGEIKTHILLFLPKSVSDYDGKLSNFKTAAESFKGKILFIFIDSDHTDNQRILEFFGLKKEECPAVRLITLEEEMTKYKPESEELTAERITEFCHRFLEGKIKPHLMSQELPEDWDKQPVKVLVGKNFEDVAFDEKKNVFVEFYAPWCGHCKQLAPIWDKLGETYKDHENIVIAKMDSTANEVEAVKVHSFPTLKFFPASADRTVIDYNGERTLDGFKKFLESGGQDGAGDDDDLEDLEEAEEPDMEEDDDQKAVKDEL

| SMILES | activity change, negative = inhibition |
| --- | --- |
| CCOC(C(=O)OCCCN(CC)CC)(c1ccccc1)c1ccccc1 | 8.02% (inactive) |
| CN1CCN(CCOC2c3ccccc3CSc3ccc(Cl)cc32)CC1 (stereo unspecified) | -3.03% (inactive) |
| C[C@H]1CCCC(=O)CCCCCc2cc(O)cc(O)c2C(=O)O1 | 8.5% (inactive) |
| CCOC(=O)C1(CCOc2ccccc2)CCN(Cc2cccc(O)c2)CC1 | -12.9% (inactive) |
| CC(Cc1ccc(O)cc1)NCC(O)c1ccc(O)c(O)c1 (stereo unspecified) | -11.8% (inactive) |
| NC(=O)CSc1nnc([C@@H](N)Cc2c[nH]c3ccccc23)o1 | -3.03% (inactive) |
